Assay [1] can be described thus: binders of probe aFSTL3 on microarray, primary screen, stem cell growth factor project, biochemical, small-molecule microarray, fluorescence 635/667 (AID 1064).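 Note: measures binding of the biotinylated anti-FSTL3 antibody to printed compounds.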 The following applies: higher = more signal.
Assay [2] can be described thus: binders from COS7 lysate, DM2A8 probe, primary screen, torsin A project, cell lysate, small-molecule microarray, fluorescence 635/667 (AID 1065). The following applies: higher = more signal, COS7 lysate expressing mutant human TOR1A.
Assay [3] can be described thus: binders of probe aFGF2 on microarray, primary screen, stem cell growth factor project, biochemical, small-molecule microarray, fluorescence 635/667 (AID 1067).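 Note: measures binding of biotinylated aFGF2 protein to printed compounds on slides; z-score merges feature fluorescence and signal-to-noise across triplicate slides.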 The following applies: higher = more signal.
Assay [4] in a line: binders of probe aFGF10 on microarray, primary screen, stem cell growth factor project, biochemical, small-molecule microarray, fluorescence 635/667 (AID 1071).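 Note: score merges 667 nm spot intensity and signal to noise from triplicate slides.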 The following applies: higher = more signal.
Assay [5] concerns the target Neurogenic locus notch homolog protein 2 (Homo sapiens) (UniProt Q04721). Nature of the assay: Notch2 binders on small-molecule microarrays, primary screen, biochemical, small-molecule microarray, 635 nm fluorescence, stem cell growth factors (AID 1073). The following applies: Notch2 binding, higher = more signal.
For assay [6], the target named is Pro-neuregulin-1, membrane-bound isoform (Homo sapiens) (UniProt Q02297). Nature of the assay: NRG1 binders on small-molecule microarrays, primary screen, psychiatric disease protein project, biochemical, small-molecule microarray, fluorescence 635/667 (AID 1075).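 Note: score combines 667 nm spot fluorescence with signal to noise.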 The following applies: NRG1 binding, 635 nm fluorescence, higher = more signal.
Sequence of Pro-neuregulin-1, membrane-bound isoform (Homo sapiens) (Q02297 whole entry, looked up, the tested form may be a part, canonical isoform): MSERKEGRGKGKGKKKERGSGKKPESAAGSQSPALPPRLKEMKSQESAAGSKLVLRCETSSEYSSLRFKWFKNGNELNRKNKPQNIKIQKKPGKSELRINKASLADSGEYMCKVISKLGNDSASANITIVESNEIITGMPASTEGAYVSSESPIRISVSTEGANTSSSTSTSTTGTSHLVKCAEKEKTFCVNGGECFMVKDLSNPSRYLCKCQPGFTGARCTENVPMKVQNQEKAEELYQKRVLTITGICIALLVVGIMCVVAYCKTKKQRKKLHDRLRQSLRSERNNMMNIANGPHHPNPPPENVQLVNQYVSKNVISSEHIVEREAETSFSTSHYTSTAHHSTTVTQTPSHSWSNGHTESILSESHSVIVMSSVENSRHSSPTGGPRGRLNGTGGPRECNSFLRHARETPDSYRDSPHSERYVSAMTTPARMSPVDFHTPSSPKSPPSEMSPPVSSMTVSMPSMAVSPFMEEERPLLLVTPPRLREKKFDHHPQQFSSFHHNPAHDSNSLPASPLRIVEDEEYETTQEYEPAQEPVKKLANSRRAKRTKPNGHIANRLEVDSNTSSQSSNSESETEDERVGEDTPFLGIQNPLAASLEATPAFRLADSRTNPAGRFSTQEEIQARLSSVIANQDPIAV
Assay [7] concerns Neuregulin-1 EGF-like domain. The assay is described as follows: binders of neuregulin-1 EGF-like domain, primary screen, biochemical, small-molecule microarray, 635 nm fluorescence (AID 1081).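 Note: binding of the protein to compounds printed on small-molecule microarray slides.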 The following applies: small-molecule microarray binding, higher = more signal.
Assay [8] is described as follows: FRG1 promoter luciferase signal modulators, primary screen, FRG1 inhibition for FSHD, cell-based, C2C12 myotubes, firefly/Renilla luciferase, luminescence (AID 1084). The following applies: higher = more signal, called active from +8 up or from −8 down.
A short description of assay [9]: binders of probe aFST on microarray, primary screen, stem cell growth factor project, biochemical, small-molecule microarray, fluorescence 635/667 (AID 1086).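 Note: score merges 667 nm fluorescence with signal-to-noise of each printed compound spot.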 The following applies: higher = more signal.
The nature of assay [10]: binders of probe aHhip on microarray, primary screen, stem cell growth factor project, biochemical, small-molecule microarray, fluorescence 635/667 (AID 1087).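 Note: score merges spot fluorescence at 667nm with spot signal to noise ratio.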 The following applies: higher = more signal.
Assay [11] concerns PRMT1 (protein arginine N-methyltransferase 1). Nature of the assay: PRMT1 binders on small-molecule microarrays, primary screen, biochemical, small-molecule microarray, 635 nm fluorescence (AID 1088).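 Note: binding of Prmt1 protein to compounds spotted on small-molecule microarray slides.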 The following applies: small-molecule microarray binding, higher = more signal.
A short description of assay [12]: yeast growth modulation, basal conditions, primary screen, YJM789 clinical isolate, OD600, 24 h (AID 1089).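 Note: growth of clinical yeast isolate S. cerevisiae YJM 789 seeded 1000 cells per well; test concentration not given here.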 The following applies: S. cerevisiae YJM789 growth, higher = more signal, called active from +8 up or from −8 down.
The nature of assay [13]: fission yeast growth modulation, primary screen, strain 972, OD600, 24 h, no modulator (AID 1090).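 Note: basal condition with compound alone and no growth modifier present; test concentration not given here.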 The following applies: S. pombe 972 growth, higher = more signal, called active from +8 up or from −8 down.
Assay [14] is described as follows: S. cerevisiae growth modulation with rapamycin, primary screen, strain BY4716, OD600, 96 h (AID 1091). Note: test concentration not given here. The following applies: higher = more signal, called active from +8 up or from −8 down.
In assay [15] the target is Torsin-1A-interacting protein 2 (Homo sapiens) (UniProt Q8NFQ8). Nature of the assay: LULL1 binders on small-molecule microarray, primary screen, cell lysate, human LULL1 lysate, 635/667 nm fluorescence (AID 1092).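 Note: probe is lysate of COS7 cells overexpressing human LULL1; score merges per-feature 667 nm fluorescence with signal-to-noise.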 The following applies: hLULL1 lysate binding, 635 nm fluorescence, higher = more signal.
Sequence of Torsin-1A-interacting protein 2 (Homo sapiens) (Q8NFQ8 whole entry, looked up): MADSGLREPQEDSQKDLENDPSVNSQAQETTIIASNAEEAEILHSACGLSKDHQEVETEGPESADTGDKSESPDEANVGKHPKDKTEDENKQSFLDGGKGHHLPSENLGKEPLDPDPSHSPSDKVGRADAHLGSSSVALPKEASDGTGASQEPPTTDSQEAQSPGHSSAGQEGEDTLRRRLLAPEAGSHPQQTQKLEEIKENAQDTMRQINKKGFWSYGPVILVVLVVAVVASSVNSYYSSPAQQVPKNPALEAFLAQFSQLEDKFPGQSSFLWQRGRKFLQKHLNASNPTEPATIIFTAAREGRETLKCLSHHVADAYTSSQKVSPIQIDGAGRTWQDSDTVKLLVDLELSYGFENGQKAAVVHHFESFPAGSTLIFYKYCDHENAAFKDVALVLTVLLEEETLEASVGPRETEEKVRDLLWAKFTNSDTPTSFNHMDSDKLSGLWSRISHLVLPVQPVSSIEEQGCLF
Assay [16] is described as follows: E. coli growth modulation, two-sided OD650, primary screen, E. coli filamentation project, strain DRC41, 24 h (AID 1093).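 Note: MC1000 strain lacking acrAB efflux and sulA so SOS filamentation is blocked; test concentration not given here.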 The following applies: OD650, 24 h, higher = more signal, called active from +8 up or from −8 down.
Assay [17] in a line: small-molecule microarray binders of probe aLefty2, primary screen, biochemical, biotinylated probe, 635/667 nm fluorescence (AID 1094).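 Note: score merges spot fluorescence near 667 nm with spot signal-to-noise ratio.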 The following applies: higher = more signal.
Assay [18] relates to Noggin (protein binding on small-molecule microarray). Nature of the assay: Noggin binders on small-molecule microarray, primary screen, biochemical, 635/667 nm fluorescence (AID 1095).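 Note: score merges 667 nm feature fluorescence with signal to noise over triplicate slides.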 The following applies: 635 nm fluorescence, higher = more signal.
In assay [19] the target is Neurogenic locus notch homolog protein 3 (Homo sapiens) (UniProt Q9UM47). Nature of the assay: NOTCH3 binders on small-molecule microarray, primary screen, biochemical, 635/667 nm fluorescence (AID 1096). The following applies: NOTCH3 binding, 635 nm fluorescence, higher = more signal.
Sequence of Neurogenic locus notch homolog protein 3 (Homo sapiens) (Q9UM47 whole entry, looked up): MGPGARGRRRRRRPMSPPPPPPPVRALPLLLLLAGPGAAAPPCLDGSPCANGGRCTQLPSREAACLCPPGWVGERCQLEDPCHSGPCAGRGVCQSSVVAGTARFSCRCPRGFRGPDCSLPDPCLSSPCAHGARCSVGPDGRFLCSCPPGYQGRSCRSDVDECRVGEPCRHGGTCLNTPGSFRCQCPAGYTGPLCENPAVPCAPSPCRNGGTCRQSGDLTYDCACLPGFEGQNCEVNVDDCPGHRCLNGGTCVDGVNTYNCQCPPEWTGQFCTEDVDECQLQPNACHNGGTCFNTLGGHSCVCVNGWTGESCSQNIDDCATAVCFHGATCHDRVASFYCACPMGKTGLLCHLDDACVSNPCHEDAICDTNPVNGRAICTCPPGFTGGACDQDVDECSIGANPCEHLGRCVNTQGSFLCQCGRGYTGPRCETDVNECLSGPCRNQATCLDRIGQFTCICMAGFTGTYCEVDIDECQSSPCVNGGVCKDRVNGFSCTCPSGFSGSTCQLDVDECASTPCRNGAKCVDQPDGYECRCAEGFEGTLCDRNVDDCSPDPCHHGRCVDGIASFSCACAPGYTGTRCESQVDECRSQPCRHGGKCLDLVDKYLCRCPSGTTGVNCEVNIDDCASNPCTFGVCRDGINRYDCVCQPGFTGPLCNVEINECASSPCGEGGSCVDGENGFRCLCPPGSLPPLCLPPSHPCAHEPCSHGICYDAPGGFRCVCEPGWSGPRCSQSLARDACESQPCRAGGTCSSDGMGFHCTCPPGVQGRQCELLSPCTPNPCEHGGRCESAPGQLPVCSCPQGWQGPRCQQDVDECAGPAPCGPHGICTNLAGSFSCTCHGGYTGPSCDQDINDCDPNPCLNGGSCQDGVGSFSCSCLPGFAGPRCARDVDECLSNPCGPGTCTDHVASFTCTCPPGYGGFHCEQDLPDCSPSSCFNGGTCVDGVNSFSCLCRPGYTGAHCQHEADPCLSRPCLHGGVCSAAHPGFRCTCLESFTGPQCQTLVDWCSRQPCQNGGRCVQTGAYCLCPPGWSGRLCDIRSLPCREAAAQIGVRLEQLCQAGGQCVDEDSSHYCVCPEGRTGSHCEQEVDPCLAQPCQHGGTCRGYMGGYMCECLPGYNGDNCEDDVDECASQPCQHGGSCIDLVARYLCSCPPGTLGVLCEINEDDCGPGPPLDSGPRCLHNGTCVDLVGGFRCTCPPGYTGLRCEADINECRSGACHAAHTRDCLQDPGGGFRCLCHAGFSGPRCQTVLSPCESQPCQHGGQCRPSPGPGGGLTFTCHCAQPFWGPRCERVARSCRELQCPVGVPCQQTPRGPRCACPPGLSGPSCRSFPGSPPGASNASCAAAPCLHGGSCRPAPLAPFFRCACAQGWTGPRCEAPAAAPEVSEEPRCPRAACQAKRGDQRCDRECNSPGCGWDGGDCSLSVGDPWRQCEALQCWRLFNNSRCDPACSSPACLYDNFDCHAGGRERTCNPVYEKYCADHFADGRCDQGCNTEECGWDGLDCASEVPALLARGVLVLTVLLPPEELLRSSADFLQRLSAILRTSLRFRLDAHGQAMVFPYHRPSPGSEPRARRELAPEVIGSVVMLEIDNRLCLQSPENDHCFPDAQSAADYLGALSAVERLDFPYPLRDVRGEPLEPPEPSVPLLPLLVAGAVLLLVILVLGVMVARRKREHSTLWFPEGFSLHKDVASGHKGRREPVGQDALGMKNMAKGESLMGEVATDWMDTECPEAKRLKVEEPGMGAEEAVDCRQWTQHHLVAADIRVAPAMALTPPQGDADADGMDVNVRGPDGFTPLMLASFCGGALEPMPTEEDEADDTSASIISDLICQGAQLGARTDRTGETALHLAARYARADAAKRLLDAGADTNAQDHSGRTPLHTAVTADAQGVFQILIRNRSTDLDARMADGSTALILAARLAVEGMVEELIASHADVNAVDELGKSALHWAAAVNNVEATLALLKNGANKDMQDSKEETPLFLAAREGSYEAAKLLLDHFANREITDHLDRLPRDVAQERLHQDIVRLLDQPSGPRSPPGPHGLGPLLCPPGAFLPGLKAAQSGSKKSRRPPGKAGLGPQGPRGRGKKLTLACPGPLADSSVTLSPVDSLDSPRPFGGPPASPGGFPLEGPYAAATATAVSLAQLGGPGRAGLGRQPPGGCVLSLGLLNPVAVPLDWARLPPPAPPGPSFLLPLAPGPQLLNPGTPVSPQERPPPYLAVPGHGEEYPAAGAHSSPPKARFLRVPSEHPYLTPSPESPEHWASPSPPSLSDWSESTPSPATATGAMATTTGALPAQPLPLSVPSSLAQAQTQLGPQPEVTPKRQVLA
The nature of assay [20]: small-molecule microarray binders of probe aEGFR, primary screen, biochemical, biotinylated probe, 635/667 nm fluorescence (AID 1097).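 Note: probe is a biotinylated anti-EGFR antibody binding compounds printed on slides; score combines fluorescence near 667 nm and signal to noise of each spot.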 The following applies: higher = more signal.

The results in this text go back to PubChem BioAssay.

Active and inactive are the calls of the source.

As for `C=CCC(OC(C)=O)[C@@H]1[C@@H](N(Cc2cccc3ccccc23)C(=O)c2ccc(C)cc2)c2cc(OCCCO)ccc2N1C(=O)c1ccc2ccccc2c1` (stereo not given in full), the composite z-score in [1] was -0.0181; in assay [2], 0.0379; in assay [3] it was -0.152; in [4], 0.409; in assay [5], 0.145; in [6] it was -0.126. Moreover, the composite z-score was -0.163 in assay [7]; 0.137 in assay [9]; 0.0695 in [10]; 0.377 in assay [11]; 1.19 in assay [15]; -0.0574 in assay [17]. In addition, the composite z-score in assay [18] is 0.684; in [19], 0.103; in [20], -0.0432. Further, the z-score in assay [8] is -1.8 (inactive); in assay [12] it was -0.844 (inactive); in [13] it was 0.148 (inactive); in assay [14], -0.302 (inactive); in [16], 0.649 (inactive).
With `COCCOC(=O)N1C(=O)[C@@]2(c3cc(C#CCCO)ccc31)[C@H](C(=O)NC[C@H](O)c1ccccc1)[C@H]1C(=O)O[C@H](c3ccccc3)[C@H](c3ccccc3)N1[C@@H]2c1ccccc1OCCO`, the composite z-score in [1] is -0.0841; in assay [2], 0.284; in assay [3], -0.0048; in assay [4], 0.486; in assay [5], 1.48; in [6], 0.96. Moreover, the composite z-score in [7] is 1.31; in assay [9], 0.62; in [10], -0.0994; in assay [11], 1.53; in assay [15], 2.62; in assay [17], -0.0437. The results for the composite z-score in assay [18], in [19] and in [20] were 1.42, 1.07 and 0.13, respectively. Besides, the z-score in [8] is -0.154 (inactive); in [12] it was 1.06 (inactive); in assay [13], 0.578 (inactive); in assay [14], 2.4 (inactive); in assay [16], 0.636 (inactive).
Consider `COC(=O)[C@@]1(Cc2ccc(OC)cc2)[C@H]2c3cc(C(=O)N4CCCC4)n(CCc4ccc(O)c(OC)c4)c3C[C@H]2CN1C(=O)c1ccccc1`, for which the composite z-score in assay [1] was 0.411; in [2], -0.336; in [3], 0.0331; in assay [4], 0.252; in assay [5] it was 1.56; in assay [6] it was 1.2. Also, the composite z-score in assay [7] is 0.803; in [9], 0.603; in assay [10] it was 0.167; in assay [11], -1.53; in [15] it was 2.6; in assay [17], 0.128. Besides, the composite z-score was -0.879 in assay [18], -0.56 in [19] and 0.0055 in [20]. Also, the z-score in [8] was -0.454 (inactive); in assay [12] it was 0.525 (inactive); in [13], 0.452 (inactive); in assay [14], 0.0019 (inactive); in [16], -1.13 (inactive).
In the case of `C=CC[C@@]1(C(=O)NCC(O)CO)N=C(c2ccc(OCCCO)cc2)O[C@@H]1c1ccccc1` (stereo not given in full), the composite z-score in assay [1] is 1.49; in assay [2] it was 2.09; in [3], 0.255; in [4] it was 0.44; in assay [5], -0.565; in assay [6] it was 1.64. The composite z-score is 0.845 in assay [7]; 0.872 in [9]; 0.108 in assay [10]; 1.4 in assay [11]; 3.12 in [15]; 0.344 in assay [17]. In addition, the composite z-score in assay [18] came out at 0.315; in assay [19] it was 0.0815; in [20], 0.168. Besides, the z-score is -1.09 (inactive) in [8]; -0.646 (inactive) in assay [12]; -1.17 (inactive) in assay [13]; -1.12 (inactive) in assay [14]; 0.727 (inactive) in assay [16].
Turning to `CCOC(=O)C1=CC[C@@H](c2ccccc2)N(S(=O)(=O)c2ccc(C)cc2)[C@H]1C=C(C)C`, the composite z-score was -0.259 in [1]; 0.644 in [2]; 0.119 in assay [3]; 0.831 in [4]; 1.46 in [5]; 0.944 in assay [6]. The composite z-score in assay [7] was 0.957; in assay [9], 1.58; in [10], -0.199; in assay [11] it was 1.54; in assay [15], 3.22; in assay [17] it was 0.0704. Further, the composite z-score in assay [18] was determined as 0.793; in [19], 1.06; in assay [20], 0.101. Besides, the z-score was -2.39 (inactive) in [8]; 0.465 (inactive) in [12]; 2.76 (inactive) in [13]; 4 (inactive) in assay [14]; 0.322 (inactive) in [16].
